Among all 48,000 compounds or so, about 13,000 (27%) showed an effect of 50% or more. This is one part of the list.
system: Wolbachia pipientis; assay: Anti-Wolbachia Cell-Based Screen; format: functional; set-up: scale not given: in the data most compounds retested in dose-response had high values; details: 5 µM

Structure (SMILES) | Percent Effect [%]
CC(O)c1cn(CC2CCN(C(=O)c3cccc(N(C)C)c3)CC2)nn1 (stereo not drawn) | -11.02
O[C@H]1CCN(CC2CCOC2)[C@H]1Cc1ccncc1 (stereo partly drawn) | -12.65
O=C(O)C(F)(F)F.O=S(=O)(c1ccccc1)N1CCC2(CCCN2Cc2cccc(Cl)c2)C1 (stereo not drawn) | -34.27
Cc1nc(C)c(C(C)NC(=O)NCCNc2cccc(F)c2C#N)s1 (stereo not drawn) | -3.673
CN(C)C(=O)N1C[C@@H]2CC[C@H](C1)N(C(=O)CCCn1cncn1)C2 | -23.9
CCOCC(=O)N1C[C@@H]2CCN(c3cnccn3)C[C@@H]2C1.O=C(O)C(F)(F)F | 110.3
Cc1ccc2c(c1)C1(CCN(C(N)=O)CC1)CN2CC1CC1 | 104
Cc1cc(CN2CC[C@H]3C(=O)N(c4cccnc4)CCO[C@H]3C2)no1 | -10.41
O=C(O)C(F)(F)F.O=C1COC2(COCCN(c3ccccn3)C2)CN1c1cccc(F)c1 (stereo not drawn) | -5.368
CCc1ccsc1C(=O)N1CCN(CC(C)O)CC1 (stereo not drawn) | 130.8
COc1cccc(-n2cc(CN(C)C(=O)c3cc[nH]n3)cn2)c1 | -0.6043
CN(CC(N)=O)C(=O)c1cnc(-c2ccc(Cl)s2)s1 | 2.419
O=C([C@H]1CCS(=O)(=O)[C@@H]2CN(Cc3ccc(F)cc3)C[C@H]12)N1CCCC1 | -0.8548
CCOc1ccc(-c2nc(C(=O)NCC3CCOC3)cs2)cc1 (stereo not drawn) | 120.1
O=C(Cc1ccccc1Cl)NCC1CCN(Cc2ccsc2)CC1 | 104.9
Cc1noc(C)c1CC(=O)OCC(=O)N1CCc2sccc2C1 | 3.916
CC(C)(C)OC(=O)N1CCC[C@H](NCC2=CCCOC2)C1 | -0.302
O=C1NCCO[C@H]2CN(C(=O)Cc3cccs3)CC[C@@H]12 | -57.9
COc1ccc2[nH]cc(C(=O)N3CC[C@H](CO)[C@@H](O)C3)c(=O)c2c1 | 6.79
Cc1ccc(CN2C[C@@H](c3ccccc3)[C@@]3(CCNC3=O)C2)o1 | 33.3
CN1CCN(C(=O)c2cnsn2)c2ccc(F)cc21 | 79.94
Cc1nc(CCNC(Cc2ccncc2)C(F)(F)F)cs1 (stereo not drawn) | -2.78
CN(Cc1ccco1)C(=O)CN1C(=O)c2ccccc2C1=O | 72.08

From ChEMBL document CHEMBL3988442, “University of Dundee, Small-Polar-MMV Screening Library” (2021)
